Screens: PubChem BioAssay, The Scripps Research Institute Molecular Screening Center
ssDAF12 agonist – S. stercoralis DAF-12 nuclear receptor activators, primary screen, cell-based, luminescence, HEK293, GRIP1 co-expression, lit1-tk-luc; AID 652126, 2013; 370,000 compounds, 1% hits; HEK293 ssDAF-12/GRIP1 lit1-tk-luc reporter; % of 3 µM dafachronic acid response; Nuclear hormone receptor DAF-12 (Strongyloides stercoralis); activation, % at 6.8 µM;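 active = activation above the mean over all tested compounds plus 3 SD, cut at about 0.9% in these data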;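 note: 0% = DMSO-only wells and 100% = 3 µM delta7-dafachronic acid wells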
DAX1 inh-1 – DAX1 (NR0B1) inhibitors, primary screen, cell-based, HEK293, Gal4-DAX1, luciferase luminescence; Nuclear receptor subfamily 0 group B member 1 (Homo sapiens), P51843; HEK293 Gal4-DAX1 luciferase reporter; inhibition, % at 6.75 µM; 340,000 compounds, 0.99% hits;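 active = inhibition above the mean over all tested compounds plus 3 SD, cut at about 4.2% in these data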;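 note: 0% = DAX1-transfected cells with DMSO and 100% = empty-vector control cells with DMSO; inhibition shows as a rise in luminescence from relieved DAX1 repression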
Target sequence (P51843 207-470 limits assumed): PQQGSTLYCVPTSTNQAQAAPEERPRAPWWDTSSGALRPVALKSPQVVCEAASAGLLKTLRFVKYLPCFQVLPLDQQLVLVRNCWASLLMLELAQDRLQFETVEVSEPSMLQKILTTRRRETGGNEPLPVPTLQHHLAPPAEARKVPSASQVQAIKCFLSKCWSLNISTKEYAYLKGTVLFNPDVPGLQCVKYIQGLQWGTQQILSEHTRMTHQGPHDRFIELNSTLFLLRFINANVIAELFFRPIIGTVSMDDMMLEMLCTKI
hgDAF12 agonist – H. glycines DAF-12 receptor agonists, primary screen, cell-based, luminescence, HEK293, GAL4 fusion, UAS-luciferase; 370,000 compounds, 1.8% hits; Nuclear hormone receptor DAF-12 (Heterodera glycines), GAL4 fusion; activation, % at 6.8 µM; HEK293 GAL4-hgDAF12 UAS-luciferase reporter, agonist luminescence; normalized to butyrate control;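 active = activation above a cutoff set at the mean of all screened compounds plus 3 SD, cut at about 10% in these data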;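 note: 0% = DMSO wells and 100% = sodium butyrate wells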
FXN GAA850 act – FXN promoter activators, primary screen, cell-based, luciferase luminescence, HEK293 lucGAA850 | HEK293 lucGAA850 FXN promoter luciferase reporter, 24 h; percent of 10 µM SAHA response | activation, % at 6 µM | 360,000 compounds, 0.56% hits | AID 540364, 2011;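 active = activation above the average of all compounds screened plus 3 SD, cutoff fixed separately per campaign, cut at about 7.5% in these data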;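 note: 0% = DMSO wells and 100% = 10 µM SAHA wells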
DAX1 inh-2 – DAX1 (NR0B1) inhibitors on StAR promoter, primary screen, cell-based, luminescence, SF-1 (NR5A1), full-length DAX-1 | HEK293T StAR-luciferase reporter, SF-1/DAX-1 repression relief | inhibition, % at 6.8 µM | 370,000 compounds, 1.1% hits;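 active = inhibition above the mean over all tested compounds plus 3 SD, cut at about 3.6% in these data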;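 note: 0% = DAX-1 cells with DMSO and 100% = cells lacking DAX-1 with DMSO; higher inhibition means more luminescence from relief of DAX-1 repression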
hcDAF-12 act – H. contortus DAF-12 nuclear receptor activators, primary screen, cell-based, luminescence, HEK293, lit1-tk-luc reporter; HEK293 hcDAF-12 lit1-tk-luc reporter; 0% DMSO, 100% Δ7-dafachronic acid; activation, % at 6.8 µM; 370,000 compounds, 1.4% hits;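 active = activation above the mean of all tested compounds plus 3 SD, cut at about 5.5% in these data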;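 note: 100% = response to 3 µM Δ7-dafachronic acid high control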
An asterisk follows results filed as active; nt = no result shown. This is a sample that favours compounds with a hit; in the whole collection about 4.5% have one here.

SMILES	ssDAF12 agonist	DAX1 inh-1	hgDAF12 agonist	FXN GAA850 act	DAX1 inh-2	hcDAF-12 act
Cc1c[nH]c2cccc(-c3cc4ccccc4o3)c12	0.0	nt	4.4	nt	0.4	2.5
Nc1nc(Cl)nc2c1ncn2[C@@H]1O[C@H](CO)[C@@H](O)[C@@H]1F	-1.6	nt	-5.5	nt	-4.2	-3.5
CCn1cc(Br)c(C(=O)Nc2ccc(F)c(Cl)c2)n1	1.7*	1.6	10.1	2.0	0.3	3.4
CCOC(=O)c1ccc(NCc2nc3ccccc3n2C)cc1	0.9*	1.7	10.2	4.4	1.9	4.4
Cc1cc(NC(=O)CSc2n[nH]c(N)n2)no1	-0.7	-0.1	-0.2	0.2	4.3*	0.1
COc1ccc(-c2cn3c(C)c(C(=O)N4CCCc5ccccc54)sc3n2)cc1	-1.1	-0.8	-1.2	-1.9	0.3	-1.4
O=C(N/N=C/c1cccnc1)c1ccc2c(c1)OCCO2	-0.8	0.9	11.4*	3.9	1.4	2.1
CC(=O)Nc1ccc(-c2nc3cc(Cl)ccc3o2)cc1	0.5	5.5*	10.8*	7.1	3.2	5.5
O=C(Nc1cccnc1)c1ccc2ccccc2c1O	0.6	4.3*	9.0	3.6	1.1	2.4
COc1ccc(NCc2nc3ccccc3n2CCOc2ccc(C)cc2)cc1	-1.6	-2.1	4.2	4.0	-0.9	-3.5
CCOC(=O)C1(Cc2ccccc2)CCCN(C(=O)COc2ccccc2OC)C1 (stereo not drawn)	0.3	4.3*	7.8	1.9	3.0	0.8
Cc1cnc(-c2nc3ccccc3n2C(C(=O)NC(C)(C)C)c2ccccc2)cn1 (stereo not drawn)	-1.1	nt	-2.5	nt	1.0	0.1
CCCc1nc2cc(C)c(Br)c(C)n2c1Cc1ccc(OC)cc1C	0.3	nt	3.2	nt	-2.4	3.0
CCc1ccc(CNCC(=O)N2CCC3(CC2)OCCO3)s1	-0.3	nt	2.8	nt	1.2	1.5
NCCNC(=O)Cc1cccc(NC(=O)Cc2ccc(Nc3ncnc4c3ncn4[C@@H]3O[C@H](CO)[C@@H](O)[C@H]3O)cc2)c1	-1.2	0.0	0.5	10.2*	2.7	-2.8
CCOC(=O)c1sc(NC(=O)Nc2ccccc2F)nc1C	-0.5	-2.2	2.4	-10.5	3.7*	3.2
CC(/C=N/NC(=O)C(O)c1ccccc1)=C\c1ccccc1 (stereo not drawn)	0.1	1.2	3.0	7.8*	0.3	0.5
Cc1cc(C(=O)Nc2sccc2C#N)c2ccccc2n1	0.7	-0.5	-1.2	-0.1	-0.1	5.9*
COC(=O)[C@]12C[C@H](CC(=O)NCc3ccc(C)o3)C(=O)N(Cc3ccco3)C1=C[C@H](C(C)(C)C)O[C@@H]2C	-0.6	nt	1.9	nt	-0.8	-2.6
O=c1[nH]n(-c2ccccc2)c(=O)c(Cl)c1Cl	nt	-0.1	nt	1.9	nt	nt
O=C(/C=C/c1ccc2c(c1)OCO2)c1ccc(F)cc1	-0.7	1.0	4.5	0.8	0.2	1.4
CCOC(=O)c1cnc(SCc2ccc(C(C)(C)C)cc2)nc1N	-1.5	-2.0	-0.9	-1.1	0.3	-1.2
Cc1ccn(C(C)CC(=O)N2CCc3ccccc32)n1 (stereo not drawn)	-0.2	0.4	2.8	0.6	1.2	6.2*
COc1cccc(C(=O)/C=C/Nc2cccc(O)c2)c1	nt	-3.1	nt	0.3	nt	nt
O=S1(=O)c2c(cccc2N2CC[C@H](O)C2)O[C@H]2CCN1C2	-0.7	nt	0.4	nt	-1.4	0.0
O=C(NCCc1ccccc1)C1CCCN1C(=O)Nc1ccc(F)cc1 (stereo not drawn)	-0.7	5.1*	-0.3	-1.2	0.4	3.4
O=C(CN1C(=O)C2CCCCN2C(=O)c2ccccc21)N1CCCC1 (stereo not drawn)	-1.1	nt	-1.4	nt	-1.0	-1.0
O=C(COc1ccc([N+](=O)[O-])cc1Cl)N1CCc2ccccc21	0.8	1.1	8.8	4.6	4.4*	4.9
